An excerpt weighted towards active compounds, which were near 6.9% of everything screened.
ASM inhibitor = Inhibitors of Secretory Acid Sphingomyelinase (S-ASM): qHTS | Sphingomyelin phosphodiesterase (Homo sapiens), P17405 | placental ASM, HMU-PC fluorogenic substrate, 60 min | Potency, µM (top dose mostly 57.5 µM), for inactives: at the top dose activity change, negative = inhibition, hits mostly inhibitors | 0.006% of 340,000 active; further: potency means the concentration at half of the fitted maximal effect
Target sequence (P17405 47-631 limits assumed): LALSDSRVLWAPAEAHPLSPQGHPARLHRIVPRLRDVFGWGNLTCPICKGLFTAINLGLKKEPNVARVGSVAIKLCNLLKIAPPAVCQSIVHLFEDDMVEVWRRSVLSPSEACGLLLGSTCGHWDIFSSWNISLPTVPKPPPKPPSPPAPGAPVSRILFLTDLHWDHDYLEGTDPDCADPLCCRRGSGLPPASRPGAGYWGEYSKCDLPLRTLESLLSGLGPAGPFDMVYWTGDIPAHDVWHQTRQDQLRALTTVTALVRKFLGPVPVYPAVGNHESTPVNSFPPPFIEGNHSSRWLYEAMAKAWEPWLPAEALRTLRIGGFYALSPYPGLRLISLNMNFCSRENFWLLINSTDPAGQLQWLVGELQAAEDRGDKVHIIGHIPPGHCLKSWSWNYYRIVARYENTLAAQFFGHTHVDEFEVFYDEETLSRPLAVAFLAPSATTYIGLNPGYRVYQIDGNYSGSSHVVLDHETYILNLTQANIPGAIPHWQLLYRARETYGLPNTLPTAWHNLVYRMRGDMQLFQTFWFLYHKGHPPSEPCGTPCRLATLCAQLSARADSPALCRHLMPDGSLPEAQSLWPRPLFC
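Fluorogenic HMU-PC substrate (9 uM final) is turned over by placental ASM in 60 min at 37 C after a 10 min compound preincubation. Reaction ended by alkaline stop (pH 10), with fluorescence read at 386/447 nm.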
Giardia kill = Small Molecules that selectively kill Giardia lamblia: qHTS; Giardia lamblia trophozoite viability; activity change, % at 7.66 µM, hits read low; 0.15% of 340,000 active; AID 540267, 2011; in the data active means activity change below about -80%; inconclusive means between about -30% and that limit;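 further: parasites exposed to compound for two days anaerobically before the ATP read; on the % scale 0 is the no-effect control and ±100 the full control effect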
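Trophozoites 100 cells/well + cpd; 48 hrs, 37 deg C, anaerobic. ATPLite 1-Step added, 15-30 min RT, luminescence read (ATP-based viability).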
SW480 rereplic = A quantitative high throughput screen for small molecules that induce DNA re-replication in SW480 colon adenocarcinoma cells | SW480 DNA re-replication, Hoechst DNA content imaging, 48 h | Potency, µM (series often up to 46.1 µM), for inactives: at the highest dose re-replication activation, actives largely listed as activators | 1.8% of 340,000 active | AID 624297, 2012; further: potency means the concentration at half of the fitted maximal effect; % of control where 0% means no effect; nearly all actives have a fitted effect of over 55% in size
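First, 250 cells per well were seeded. Next, compound or vehicle (23 nL) was pinned in, plates sat 48 hr at 37 C. Finally Hoechst was added for 40 min before fluorescence scanning.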
KB-V1 MDR tox = qHTS assay for MDR1-selective chemotherapeutics: Primary screen using the drug-selected MDR subline cells KB-V1 | KB-V1 MDR cells viability, CellTiter-Glo, 72 h | 3.4% of 400,000 active | Potency, µM (titrated, usually from 46.1 µM), actives largely listed as cytotoxic; further: potency means the concentration at half of the fitted maximal effect; on the % scale 0 is the no-effect control and ±100 the full control effect; nearly all actives have a fitted effect of over 60% in size
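Readout: CellTiter-Glo luminescence, 10 min after addition. Cells: KB-V1 MDR subline, 72 h at 37 degrees C with compound. Analysis: corrected, normalized data fitted to concentration-effect curves.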
KB-3-1 tox = qHTS assay for MDR1-selective chemotherapeutics: Primary screen using the parental adenocarcinoma cell KB-3-1. 1.4% of 400,000 active. KB-3-1 viability, CellTiter-Glo ATP luminescence, 72 h. Potency, µM (highest dose often 46.1 µM), hits mostly cytotoxic; further: potency means the concentration at half of the fitted maximal effect; on the % scale 0 is the no-effect control and ±100 the full control effect; nearly all actives have a fitted effect of over 60% in size
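Multi-concentration cytotoxicity screen in KB-3-1 cells grown in DMEM lacking phenol red with 10% FBS. After 72 h at 37 °C with compound, ATP-dependent luminescence was recorded.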
MCF10A rereplic = A quantitative high throughput screen for small molecules that induce DNA re-replication in MCF 10a normal breast cells. MCF 10A DNA re-replication, Hoechst nuclear intensity, 48 h. Potency, µM (top dose mostly 46.1 µM), for inactives: at the highest dose activity, positive = re-replication, usual class: activators. 2.9% of 350,000 active. AID 624296, 2012; further: potency means the concentration at half of the fitted maximal effect; % of control where 0% means no effect; nearly all actives have a fitted effect of over 50% in size
An asterisk follows results filed as active; [ ] = another dose, or the depositor's remark. Unless noted, the call rests on the fitted dose curve; in most records, active means well fitted curve in the direction sought with a large enough effect; inconclusive means small, poorly fitted or top-dose-only effect, or another doubt; inactive means no such curve, though single readings can be large; an effect the other way counts as inactive or inconclusive.

Screening CC(Oc1ccccc1)C(=O)Nc1nc2ccc(S(N)(=O)=O)cc2s1 (configuration not stated) returned KB-V1 MDR tox inactive and KB-3-1 tox inactive.
Screening CCOC(=O)c1c(NC(=O)C(=O)N/N=C/c2ccccc2OC)sc2c1CCCCC2 returned Giardia kill -17, SW480 rereplic -1%, KB-V1 MDR tox inactive, KB-3-1 tox inconclusive and MCF10A rereplic 14%.
`COc1ccc(C(=O)Nn2c(SCC(=O)N3CCC(C)CC3)nc3ccccc3c2=O)cc1` gave ASM inhibitor -7%, Giardia kill inconclusive, SW480 rereplic -2%, KB-V1 MDR tox 5.2µM*, KB-3-1 tox inactive and MCF10A rereplic 2%.
`O=C(COc1ccccc1)NCC1CCCO1` (configuration not stated) gave ASM inhibitor 3%, Giardia kill -9, SW480 rereplic -3%, KB-V1 MDR tox inactive, KB-3-1 tox inactive and MCF10A rereplic 2%.
Screening O=C(Cn1nc(-c2ccccc2)ccc1=O)NCCN1CCN(c2cccc(Cl)c2)CC1 returned ASM inhibitor 0%, Giardia kill 5, SW480 rereplic -2%, KB-V1 MDR tox 5.8µM*, KB-3-1 tox inactive and MCF10A rereplic -1%.
`Cc1cccc(CS(=O)(=O)c2ncc(Cl)c(C(=O)Nc3nnc(C(C)C)s3)n2)c1` gave ASM inhibitor -4%, Giardia kill -4, SW480 rereplic inconclusive, KB-V1 MDR tox 16µM*, KB-3-1 tox 16µM* and MCF10A rereplic inconclusive.
For CC1(C)CC(=O)c2cc(-c3nc(-c4ccc(Cl)cc4)cs3)c(=O)[nH]c2C1 the results were KB-V1 MDR tox inactive and KB-3-1 tox inactive.
`COc1ccc(S(=O)(=O)c2cn(CC(=O)Nc3cc(C)ccc3C)c3ccccc3c2=O)cc1` gave KB-V1 MDR tox inactive and KB-3-1 tox inactive.
`O=C1COc2ccc(C(=O)CSc3nc4ccccc4c(=O)n3-c3ccc(Cl)c(Cl)c3)cc2N1` gave ASM inhibitor -4%, Giardia kill -10, SW480 rereplic 18µM*, KB-V1 MDR tox inconclusive, KB-3-1 tox inactive and MCF10A rereplic 13µM*.
For COc1ccc2cc(/C=N/NC(=O)c3ccc(CN(c4cccc(Cl)c4Cl)S(C)(=O)=O)cc3)c(Cl)nc2c1 the results were ASM inhibitor 72%, Giardia kill -9, SW480 rereplic -5%, KB-V1 MDR tox inconclusive, KB-3-1 tox 2.6µM* and MCF10A rereplic inconclusive.
CCOC(=O)/C=C1/SCC(=O)N1CC(=O)Nc1cccc(F)c1 was read as ASM inhibitor 4%, Giardia kill -28, SW480 rereplic 1%, KB-V1 MDR tox inactive, KB-3-1 tox inactive and MCF10A rereplic -4%.
`CCSc1nc2sc3c(c2c(=O)n1-c1ccccc1)CCN(C(C)C)C3` gave ASM inhibitor 28%, Giardia kill -1, SW480 rereplic -1%, KB-V1 MDR tox inactive, KB-3-1 tox inactive and MCF10A rereplic 18µM*.
For O=C(c1cc(-c2cccnc2)nc2ccccc12)N1CCN(S(=O)(=O)c2ccc(Cl)s2)CC1 the results were ASM inhibitor -1%, Giardia kill 16, SW480 rereplic 2%, KB-V1 MDR tox 9.2µM*, KB-3-1 tox inactive and MCF10A rereplic 12%.
For CCN(CC)S(=O)(=O)c1cc(NC(=O)C(=O)c2c(-c3ccccc3)cc3ccccn23)ccc1C the results were ASM inhibitor -15%, Giardia kill -3, SW480 rereplic 1%, KB-V1 MDR tox inactive, KB-3-1 tox inactive and MCF10A rereplic 9%.
For COc1ccc(Cc2noc(-c3ccc(OC)c(OC)c3)n2)cc1OC the results were ASM inhibitor -8%, Giardia kill 16, SW480 rereplic inconclusive, KB-V1 MDR tox 12µM*, KB-3-1 tox inactive and MCF10A rereplic inconclusive.
For COc1cccc(CNc2ccc(F)c(Cl)c2)c1 the results were ASM inhibitor -4%, Giardia kill 21, SW480 rereplic -3%, KB-V1 MDR tox inactive, KB-3-1 tox inactive and MCF10A rereplic 17%.
O=Cc1s/c(=N\S(=O)(=O)c2ccccc2)n(CCCCl)c1Cl was read as ASM inhibitor -3%, Giardia kill -3, SW480 rereplic 8.2µM*, KB-V1 MDR tox inactive, KB-3-1 tox inconclusive and MCF10A rereplic inconclusive.
`Cc1ccc(OCCn2cnc3cc([N+](=O)[O-])ccc3c2=O)cc1` gave ASM inhibitor 4%, Giardia kill 9, SW480 rereplic -2%, KB-V1 MDR tox inconclusive, KB-3-1 tox inconclusive and MCF10A rereplic 18%.
For CC(=O)Nc1cccc(NC(=O)c2cccc(S(=O)(=O)N3CCN(Cc4ccccc4)CC3)c2)c1 the results were ASM inhibitor -4%, Giardia kill 1, SW480 rereplic -1%, KB-V1 MDR tox inactive, KB-3-1 tox inactive and MCF10A rereplic 14%.
`COc1cc(/C=C/C(=O)OCC(=O)Nc2nnc(-c3ccccc3)o2)cc(OC)c1OC` gave ASM inhibitor 4%, Giardia kill 14, SW480 rereplic -4%, KB-V1 MDR tox 12µM*, KB-3-1 tox inactive and MCF10A rereplic inconclusive.
Screening CC(C)COP(=O)(OCC(C)C)C(Nc1ccccc1)c1ccc2c(c1)OCO2 (configuration not stated) returned ASM inhibitor 3%, Giardia kill -5, SW480 rereplic inconclusive, KB-V1 MDR tox 6.5µM*, KB-3-1 tox inconclusive and MCF10A rereplic inconclusive.
Screening CCCn1c(=NC(=O)c2cc3ccccc3o2)c(C(=O)OCC)cc2c(=O)n3ccccc3nc21 returned KB-V1 MDR tox inactive and KB-3-1 tox inactive.
Screening Cc1ccc(S(=O)(=O)Nc2ccc3c(c2)CCC3)cc1 returned ASM inhibitor -3%, Giardia kill 5, SW480 rereplic -96%, KB-V1 MDR tox 21µM*, KB-3-1 tox inconclusive and MCF10A rereplic 12%.
For O=[N+]([O-])c1cnn(-c2nc(-c3ccco3)cc(C(F)(F)F)n2)c1 the results were ASM inhibitor -4%, Giardia kill 10, SW480 rereplic 18µM*, KB-V1 MDR tox inactive, KB-3-1 tox inactive and MCF10A rereplic 15%.
Screening COc1ccccc1Cc1c(-c2ccc(C)cc2)nc2ccc(Br)cn12 returned KB-V1 MDR tox inactive and KB-3-1 tox inactive.

Assay outcomes deposited in PubChem BioAssay by National Center for Advancing Translational Sciences (NCATS).
